# Source: PubChem BioAssay (National Center for Advancing Translational Sciences (NCATS))
# BAZ2B block: blocks human BAZ2B; AlphaScreen BAZ2B-H3K14Ac peptide displacement; 360,000 compounds, 4.4% hits; Potency, µM (titrated, usually from 114 µM), for inactives: at the top dose activity change, negative = inhibition, hits mostly inhibitors; AID 504333; further: on the % scale 0 is the no-effect control and ±100 the full control effect; nearly all actives have a fitted effect of over 60% in size
#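 BAZ2B (50 nM) with biotin-H3(5-23)K14Ac peptide (50 nM) in PBS pH 7.4, 0.01% Tween-20, preformed 30 min, then compound 30 min at room temperature; top concentration 110uM. AlphaScreen streptavidin donor/nickel chelate acceptor beads (10 ug/mL final), 20 min dark, signal read.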
# JMJD2A Tudor: JMJD2A Tudor domain (human) inhibition | O75164 | AlphaScreen JMJD2A-Tudor / H3K4me3 peptide binding | Potency, µM (top dose mostly 114 µM), without a hit: top-dose activity change, negative = inhibition, actives largely listed as inhibitors | 390,000 compounds, 4.4% hits; further: on the % scale 0 is the no-effect control and ±100 the full control effect; nearly all actives have a fitted effect of over 50% in size
# Target sequence (O75164 whole entry, looked up, the tested form may be a part): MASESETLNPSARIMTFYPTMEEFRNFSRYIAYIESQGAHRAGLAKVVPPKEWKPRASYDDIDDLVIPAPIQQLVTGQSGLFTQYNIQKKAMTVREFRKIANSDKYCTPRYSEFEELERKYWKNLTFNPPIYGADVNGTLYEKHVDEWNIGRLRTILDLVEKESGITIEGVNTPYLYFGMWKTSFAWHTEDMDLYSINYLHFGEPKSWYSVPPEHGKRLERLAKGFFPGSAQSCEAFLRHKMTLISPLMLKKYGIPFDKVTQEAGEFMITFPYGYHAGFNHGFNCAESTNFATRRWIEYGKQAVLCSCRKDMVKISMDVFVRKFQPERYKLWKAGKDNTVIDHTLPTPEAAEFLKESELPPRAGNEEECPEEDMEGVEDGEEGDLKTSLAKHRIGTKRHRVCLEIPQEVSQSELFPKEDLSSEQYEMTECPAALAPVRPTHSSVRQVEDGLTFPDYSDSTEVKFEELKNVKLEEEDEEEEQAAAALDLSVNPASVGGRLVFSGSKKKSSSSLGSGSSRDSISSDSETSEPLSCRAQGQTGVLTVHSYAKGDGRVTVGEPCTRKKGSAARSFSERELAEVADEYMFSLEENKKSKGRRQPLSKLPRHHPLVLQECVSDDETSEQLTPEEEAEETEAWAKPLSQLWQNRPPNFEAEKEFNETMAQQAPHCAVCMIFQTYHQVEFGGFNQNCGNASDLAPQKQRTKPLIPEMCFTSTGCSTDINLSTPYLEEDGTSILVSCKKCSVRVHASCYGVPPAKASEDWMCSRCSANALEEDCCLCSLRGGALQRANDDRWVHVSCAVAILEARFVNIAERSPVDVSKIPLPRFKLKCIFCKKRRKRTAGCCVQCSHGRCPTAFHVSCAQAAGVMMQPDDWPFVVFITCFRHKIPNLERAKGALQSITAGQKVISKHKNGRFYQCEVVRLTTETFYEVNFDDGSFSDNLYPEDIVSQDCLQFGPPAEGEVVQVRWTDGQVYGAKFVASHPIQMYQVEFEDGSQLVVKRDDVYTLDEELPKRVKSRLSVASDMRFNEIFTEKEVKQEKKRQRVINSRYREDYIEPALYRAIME
# G9a block: inhibitors of human histone lysine methyltransferase G9a; Q96KQ7; G9a H3K9 monomethylation, AlphaScreen, 2 h; Potency, µM (titrated, usually from 102 µM), for inactives: top-dose activity, negative = inhibition, hits mostly inhibitors; 350,000 compounds, 8.8% hits; further: on the % scale 0 is the no-effect control and ±100 the full control effect; nearly all actives have a fitted effect of over 75% in size
#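 Chemiluminescent proximity detection of H3K9 monomethylation, read after 10 min bead incubation in the dark. Reaction: 20 nM G9a, 500 nM biotin-H3K9 peptide, 20 uM SAM cofactor, 2 h, room temperature, following 15 min enzyme-compound preincubation.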
# Sfp PPTase inh: inhibitors of Bacillus subtilis Sfp phosphopantetheinyl transferase; AID 1490; 310,000 compounds, 3.5% hits; Potency, µM, for the others: largest response in the series, negative = inhibition, hits mostly inhibitors; Biochemical Sfp PPTase activity, qHTS;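 further: the enzyme is Sfp with the accession as filed and its product quenches rhodamine fluorescence; 0% = enzyme reaction without inhibitor and -100% = no enzyme wells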
#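 Sfp 15 nM + cpd, 15 min RT; start w/ rhodamine-CoA 5 uM, BHQ-2-YbbR 12.5 uM (final); 50 mM Hepes pH 7.6, 10 mM MgCl2, 0.01% NP-40, 0.01% BSA; read 525/598 nm at 0 and 30 min.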
# HP1b binding inh: HP1-beta chromodomain-methylated histone interaction inhibition | AID 540317 | 390,000 compounds, 0.56% hits | P83916 | AlphaScreen HP1-beta / biotin-H3K9me3 peptide binding | Potency, µM (highest dose often 114 µM), without a hit: at the highest dose activity change, negative = inhibition, hits mostly inhibitors; further: nearly all actives have a fitted effect of over 70% in size
#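 HP1-beta protein (50 nM final) preincubated 30 min at room temperature with biotinylated H3(1-18)K9me3 peptide (50 nM) in PBS pH 7.4, 0.01% Tween-20, then compound added for 30 min. AlphaScreen streptavidin donor/nickel chelate acceptor beads (10 ug/mL final), 30 min dark, luminescence read.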
# An asterisk follows results filed as active; ? = inconclusive; · = no result shown; [ ] = remark or other dose. Most compounds without a hit are left out; they make up all but 12% or so of the library. The call rests on the fitted dose curve; in most records, active means well fitted curve in the direction sought with a large enough effect; inconclusive means small, poorly fitted or top-dose-only effect, or another doubt; inactive means no such curve, though single readings can be large; an effect the other way counts as inactive or inconclusive. Potency means the concentration at half of the fitted maximal effect.
SMILES,BAZ2B block,JMJD2A Tudor,G9a block,Sfp PPTase inh,HP1b binding inh
O=C(NCCCN1CCOCC1)c1cccc(S(=O)(=O)N2CCN(c3ccccc3)CC2)c1,4%,-19%,-40%,·,8%
CCOCCCNC(=O)c1cc(Sc2ccc(C)cc2)nc2ccccc12,5%,-1%,-2%[59 µM],2%,40%
Cc1cccc(C(=O)N/N=C/c2ccoc2)c1,50µM*,-26%,6%,11%,17%
C=CC#CC1(O)CC(C)[N+](C)(C)CC1C (stereo not given),-8%,22µM*,28µM*,40µM*,?
COc1cccc(C(=O)/C=C/c2ccc(N3CCCCC3)c([N+](=O)[O-])c2)c1,10µM*,40µM*,7.1µM*,-1%,?
O=S(=O)(c1ccc(NC(=S)NN=C2CCCCC2)cc1)N1CCOCC1,-23%,28µM*,6.3µM*,-39%,12%
O=C(COC(=O)c1cnc(Cl)c(Cl)c1)NCc1cccs1,4%,22µM*,25%[0.0925 µM],19%,-3%
COc1ccc(C2=NN(c3ccccc3)C(=O)/C2=C\c2ccc(O)c(OC)c2)cc1,25µM*,16µM*,16µM*,5%,16µM*
COc1cc(OC)cc(C(=O)NNC(=O)CCNS(=O)(=O)c2ccc(C)c(C)c2)c1,0%,-8%,-7%,·,24%
NC(=O)CN1CCN(S(=O)(=O)c2ccc(Cl)cc2)CC1,-2%,2%[11.4 µM],16%,17%,39%
O=C(CC(=O)Nc1ccccc1C(=O)O)NNC(=O)Cc1ccccc1,-11%,?,·,-21%,16%
C1=CCC(CN2CCN(C3CCCCCC3)CC2)CC1 (stereo not given),45µM*,1µM*,7.9µM*,?,?
CC(OC(=O)CCc1nc2ccccc2c(=O)[nH]1)C(=O)NC1CCCC1 (stereo not given),11%,-17%,-14%,-2%,22%
Cc1nc2sccn2c1-c1csc(NCc2ccccc2)n1,?,63µM*,?,-16%,?
CC(=O)c1cccc(-n2c(CCC(=O)O)ccc2-c2ccc(C)cc2)c1,-27%,-36%,18%[2.33 µM],-19%,-13%
CCOc1cc(N2CCOCC2)c(OCC)cc1NC(C)C(=O)N1CCN(CC)CC1 (stereo not given),10µM*,0.35µM*,4µM*,35µM*,?
Cc1ccc(CN2C(=O)C(C)Oc3ccccc32)cc1 (stereo not given),29%,48%,180%,-1%,135%
Cc1cc(C)c(S(=O)(=O)n2cnc3ccccc32)c(C)c1,-9%,-12%,89µM*,-7%,37%
CCN(N)C(=S)Nc1ccc(F)cc1,-18%,-25%,?,-21%,19%
COc1cc(C2Nc3ccccc3NC3=C2C(=O)CC(C)(C)C3)cc(OC)c1OC(C)=O (stereo not given),6%,-20%,50µM*,12%,25%
COc1ccc(NC(=O)CN(C)C(=O)c2cccnc2Sc2ccc(C)c(C)c2)cc1,1%,-17%,-17%,·,5%
Cc1ccc(NC(=S)N(N)CCO)cc1,79µM*,?,45µM*,?,17%
CN(C)S(=O)(=O)c1ccc2c(c1)c(=O)c(C(=O)NCCCN1CCCCCC1)cn2C,7%,-6%,45µM*,-11%,40%
O=S(=O)(/N=C(/Nc1cccc2ccccc12)c1ccccc1)c1cccs1,-4%,-23%,?,?,-1%
CCCCC(=O)N(Cc1ccc2c(c1)OCO2)Cc1nc2ccccc2c(=O)[nH]1,-33%,32µM*,-6%,-12%,-15%
SMILES,BAZ2B block,JMJD2A Tudor,G9a block,Sfp PPTase inh,HP1b binding inh
O=C(CSc1nc(-c2ccccc2)cs1)NC(=O)NCc1ccco1,-2%,-25%,6%[59 µM],?,12%
Cc1ccc(-c2cc(-c3n[nH]c(=S)n3C)c3ccccc3n2)cc1,?,?,2µM*,?,-30%
Cc1cc(/C=N\NC(=O)c2cccs2)c(C)n1-c1ccc2ncccc2c1,?,?,48%[12.7 µM],-18%,-16%
Cc1cc(SCC(=O)c2ccc(O)c(O)c2)nc2ccccc12,18µM*,?,10µM*,-9%,?
COc1ccc(-n2c(=O)c3ccccc3n(CC(=O)Nc3cccc(OC)c3)c2=O)cc1,7%,-4%[11.4 µM],-32%,16%,-7%
Cc1ccc(-c2cc(C(=O)N(Cc3ccccc3)Cc3ccco3)no2)cc1F,50µM*,-3%,?,·,32%
CC(C)C(=O)N1CCN(c2ccc(NC(=O)c3ccc4c(c3)OCCO4)cc2)CC1,-3%,-9%,·,13%,5%
COC(=O)COC(=O)c1ccc(-n2nnnc2SC)cc1,-20%,-8%,-3%[2.33 µM],8%,20%
CC1=NN(c2nc3ccccc3[nH]2)C(=O)/C1=C/N(C)C,22µM*,56µM*,34%[59 µM],18%,48%
c1ccc(CSc2ccc(-c3cccs3)nn2)nc1,-7%,2%,16µM*,-5%,27%
CCOC(=O)C1CCCN(C(=O)CCc2nnc(-c3ccc(C(C)=O)s3)o2)C1 (stereo not given),21%[57.1 µM],-15%,35µM*,-1%,46%
CCCCn1c(N)c(N(CC(C)C)C(=O)c2cc(C)oc2C)c(=O)[nH]c1=O,-18%,-12%,?,11%,17%
O=C1CCCc2c1cc(C(=O)NC1CCSC1=O)c(=O)n2-c1ccccc1 (stereo not given),-4%,-5%,?,50µM*,18%
CCOc1ccc(OCCOCCOc2c(Cl)cccc2Cl)cc1,·,109%,·,·,189%
COC(=O)c1ccc(C2C(C#N)=C(C)NC3=C2C(=O)CC(C)(C)C3)cc1 (stereo not given),10%,-3%[57.1 µM],10%,10%,4%
O=C(COC(=O)c1cccnc1Cl)Nc1ccc2c(c1)OCO2,5%,-8%,-4%,3%,33%
CCOC(=O)C1=C(C)NC2=C(C(=O)CC(c3ccc(OC)c(OC)c3)C2)C1c1ccc(C)o1 (stereo not given),?,-31%,3%[59 µM],-6%,-11%
CCN(CC)C(=O)CSc1nc(-c2ccc(C)cc2)nc2c1Cc1c(CO)cnc(C)c1O2,45µM*,?,14µM*,·,-1%
O=C(COc1ccc(F)cc1Cl)Nc1ccc(N2CCOCC2)cc1N1CCOCC1,-10%,-28%,35µM*,·,-4%
CCOC(=O)C1C(=O)NC(SCC(=O)Nc2nccs2)=C(C#N)C1c1ccccc1OCC (stereo not given),-35%,56µM*,1.6µM*,14µM*,?
CC(C)c1ccc(-c2c(C#N)c(N)nc3c2CCCCC3)cc1,4%,-17%,1.8µM*,5%,42%
O=C(Nc1cccc2cccnc12)c1ccc(Br)o1,-10%,4%,?,-22%,24%
